From the supplement of paper PMC4709259
Structures can show the parent of a compound that is named as a salt. ± gives the standard deviation.

Key:
Jurkat [1] = assay: mean cell size (FSC-A) relative to DMSO control (fraction of control); higher = larger cells; details: 48 h
How it was run: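 Jurkat cells seeded at 600 cells/µl were incubated 1 h, then exposed for 48h to the Enzo Screen-Well FDA Approved Drug Library v2.0 at 25µM in 0.9% (v/v) final DMSO. Drugs that cut counts below 20% of controls were diluted 10-fold and retested, down to 25nM. Cell count and mean cell size (forward scatter area) were read on an Accuri C6 flow cytometer, relative to solvent-only controls. Plates held 6-12 controls; values are means of 3 biological replicates.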

Jurkat [2] = assay: cell count relative to DMSO control (fraction of control); higher = more cells (less growth inhibition); details: 48 h

Structure (SMILES) | mean cell size (Jurkat [1]) | cell count (Jurkat [2])
O=C(O)c1cc(N=Nc2ccc(O)c(C(=O)O)c2)ccc1O [Olsalazine·Na] (concentration: 25 µM) | 0.955 ± 0.036 | 0.611 ± 0.042
CC(=O)O[C@@]12CO[C@@H]1C[C@H](O)[C@@]1(C)C(=O)[C@H](O)C3=C(C)[C@@H](OC(=O)[C@H](O)[C@@H](NC(=O)OC(C)(C)C)c4ccccc4)C[C@@](O)([C@@H](OC(=O)c4ccccc4)[C@H]21)C3(C)C [Docetaxel (Taxotere)] (concentration: 25 nM) | 1.14 ± 0.035 | 0.518 ± 0.052
C[N+]1(C)[C@@H]2CC[C@H]1C[C@@H](OC(=O)C(O)c1ccccc1)C2 (stereo partly drawn) [Homatropine Methylbromide] (concentration: 25 µM) | 0.9418 ± 0.0067 | 0.565 ± 0.018
Cc1ccc(Cl)c(Nc2ccccc2C(=O)O)c1Cl [Meclofenamate·Na] (concentration: 25 µM) | 0.903 ± 0.031 | 0.293 ± 0.032
C=CC1=C(C(=O)O)N2C(=O)[C@@H](NC(=O)/C(=N\OCC(=O)O)c3csc(N)n3)[C@H]2SC1 [Cefixime] (concentration: 25 µM) | 0.977 ± 0.018 | 0.846 ± 0.069
NCCCCCC(=O)O [Aminocaproic Acid] (concentration: 25 µM) | 0.976 ± 0.05 | 0.853 ± 0.1
CN(C)CCOC(=O)C(c1ccccc1)C1(O)CCCC1 (stereo not drawn) [Cyclopentolate] (concentration: 25 µM) | 0.996 ± 0.057 | 0.596 ± 0.08
O=c1[nH]cnc2c1ncn2[C@H]1CC[C@@H](CO)O1 [Didanosine] (concentration: 25 µM) | 0.9758 ± 0.0048 | 0.462 ± 0.15
CC(C)c1ccc2oc3nc(N)c(C(=O)O)cc3c(=O)c2c1 [Amlexanox] (concentration: 25 µM) | 0.923 ± 0.018 | 0.469 ± 0.12
CO/N=C(\C(=O)N[C@@H]1C(=O)N2C(C(=O)[O-])=C(C[N+]3(C)CCCC3)CS[C@H]12)c1csc(N)n1 [Cefepime·HCl Hydrate] (concentration: 25 µM) | 1.02 ± 0.046 | 0.826 ± 0.045
CC(=O)OC[C@H]1O[C@@H]([S-])[C@H](OC(C)=O)[C@@H](OC(C)=O)[C@@H]1OC(C)=O.CCP(CC)CC.[Au+] [Auranofin] (concentration: 250 nM) | 0.9833 ± 0.0086 | 0.762 ± 0.058
O=C(CCCCCCC(=O)Nc1ccccc1)NO [Vorinostat] (concentration: 250 nM) | 0.947 ± 0.035 | 0.71 ± 0.048
CC1COc2c(N3CCN(C)CC3)c(F)cc3c(=O)c(C(=O)O)cn1c23 (stereo not drawn) [Ofloxacin] (concentration: 25 µM) | 0.928 ± 0.011 | 0.989 ± 0.073
CC(=O)Oc1ccccc1C(=O)O [Aspirin (Acetylsalicylic Acid)] (concentration: 25 µM) | 0.9355 ± 0.0074 | 0.97 ± 0.082
O=C1CCc2cc(OCCCCc3nnnn3C3CCCCC3)ccc2N1 [Cilostazol] (concentration: 25 µM) | 0.98 ± 0.044 | 0.819 ± 0.12
CN(C)CCOC(c1ccccc1)c1ccccc1.Cn1c(=O)c2[nH]c(Cl)nc2n(C)c1=O [Dimenhydrinate] (concentration: 25 µM) | 1.05 ± 0.051 | 0.558 ± 0.15
C#C[C@]1(O)CC[C@H]2[C@@H]3CCc4cc(OC)ccc4[C@H]3CC[C@@]21C [Mestranol] (concentration: 25 µM) | 1.01 ± 0.022 | 0.91 ± 0.12
CN(C)c1nc(N(C)C)nc(N(C)C)n1 [Altretamine] (concentration: 25 µM) | 0.945 ± 0.019 | 0.555 ± 0.077
CN(C)CCC=C1c2ccccc2C=Cc2ccccc21 [Cyclobenzaprine·HCl] (concentration: 25 µM) | 1 ± 0.041 | 0.631 ± 0.094
Cc1cc2c(s1)Nc1ccccc1N=C2N1CCN(C)CC1 [Olanzapine] (concentration: 25 µM) | 1.02 ± 0.06 | 0.914 ± 0.1
COc1cc(C)c(/C=C/C(C)=C/C=C/C(C)=C/C(=O)O)c(C)c1C [Acitretin] (concentration: 25 µM) | 0.883 ± 0.021 | 0.625 ± 0.11
NCC(=O)CCC(=O)O [Aminolevulinic Acid·HCl] (concentration: 25 µM) | 0.911 ± 0.013 | 0.638 ± 0.08
C[N+]1(C)[C@@H]2C[C@@H](OC(=O)C(O)(c3cccs3)c3cccs3)C[C@H]1[C@@H]1O[C@@H]12 [Tiotropium Bromide Monohydrate] (concentration: 25 µM) | 0.988 ± 0.036 | 0.68 ± 0.051
COc1ccc2cc(CCC(C)=O)ccc2c1 [Nabumetone] (concentration: 25 µM) | 0.938 ± 0.032 | 0.888 ± 0.058
